The nature of assay [1]: qHTS assay to identify small molecule antagonists of the glucocorticoid receptor (GR) signaling pathway - cell viability counter screen (AID 720693). Also: % is scaled to controls: 0 for no effect and ±100 for the full control effect; nearly all actives have a fitted effect of over 55% in size.
The nature of assay [2]: qHTS assay for identifying genotoxic compounds that show differential cytotoxicity against isogenic chicken DT40 cell lines with known DNA damage response pathways - Rev3 mutant cell line (AID 743014). Also: nearly all actives have a fitted effect of over 55% in size. Also: potency is read from the fitted curve at half-maximal effect. As to activity, negative = cytotoxicity: % is scaled to controls: 0 for no effect and ±100 for the full control effect.
Assay [3] in a line: qHTS assay for identifying genotoxic compounds that show differential cytotoxicity against isogenic chicken DT40 cell lines with known DNA damage response pathways - Rad54/Ku70 mutant cell line (AID 743015). Also: nearly all actives have a fitted effect of over 60% in size. Also: potency is read from the fitted curve at half-maximal effect. As to activity change, negative = cytotoxicity: % is scaled to controls: 0 for no effect and ±100 for the full control effect.
Assay [4] is described as follows: qHTS assay to identify small molecule antagonists of the androgen receptor (AR) signaling pathway - cell viability counter screen (AID 743033; also: % is scaled to controls: 0 for no effect and ±100 for the full control effect; nearly all actives have a fitted effect of over 45% in size).
The nature of assay [5]: qHTS assay to identify small molecule antagonists of the androgen receptor (AR) signaling pathway using the MDA cell line - cell viability counter screen (AID 743041; also: nearly all actives have a fitted effect of over 45% in size; also: potency is read from the fitted curve at half-maximal effect). A digest of the protocol: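 Viability counter screen run alongside the AR antagonist reporter: cells seeded 5 h before compound, R1881 added, 16 h incubation at 37C without CO2, fluorescent CellTiter-Fluor signal quantified.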

The nature of assay [6]: qHTS assay to identify small molecule antagonists of the thyroid receptor (TR) signaling pathway - cell viability counter screen (AID 743064). Also: nearly all actives have a fitted effect of over 50% in size. Also: potency is read from the fitted curve at half-maximal effect. A digest of the protocol:
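GH3.TRE-Luc rat pituitary cells dosed after 4 hr plating, co-stimulated with T3 at 1 nM final, incubated 23.5 h at 37 C. Viability measured in the same wells by CellTiter-Fluor fluorescence after 30 min further at 37 C.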

Assay [7] is described as follows: qHTS assay to identify small molecule antagonists of the thyroid receptor (TR) signaling pathway (AID 743065). Also: nearly all actives have a fitted effect of over 55% in size. Also: potency is read from the fitted curve at half-maximal effect. A digest of the protocol:
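GH3.TRE-Luc rat pituitary cells carrying two TR response elements driving luciferase were plated for 4 h, given compound plus 1 nM T3 (final), and incubated 23.5 h at 37 C. ONE-Glo luminescence measured reporter inhibition; CellTiter-Fluor fluorescence tracked cytotoxicity.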

Assay [8] relates to thyroid hormone receptor (rat, GH3 cells). In words: qHTS assay to identify small molecule agonists of the thyroid receptor (TR) signaling pathway (AID 743066; calls by dose curve; also: % is scaled to controls: 0 for no effect and ±100 for the full control effect).
The target of assay [9] is Estrogen receptor (Homo sapiens) (UniProt P03372). In words: qHTS assay to identify small molecule antagonists of the estrogen receptor alpha (ER-alpha) signaling pathway (AID 743069; active = well fitted curve in the direction sought with a large enough effect in the signal ratio in the repeat runs, not every such curve was filed as active; inconclusive = weak or mixed curves, or effect the other way; inactive = no such curve, though single readings can be large or run the other way; the % refers to the signal ratio; also: % is scaled to controls: 0 for no effect and ±100 for the full control effect). A digest of the protocol: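 Estradiol-stimulated ER-alpha-UAS-bla HEK293 cells, 18 hr compound exposure at 37C. LiveBLAzer B/G substrate, 2 hr RT, fluorescence read.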
Estrogen receptor (Homo sapiens), sequence (P03372 whole entry, looked up): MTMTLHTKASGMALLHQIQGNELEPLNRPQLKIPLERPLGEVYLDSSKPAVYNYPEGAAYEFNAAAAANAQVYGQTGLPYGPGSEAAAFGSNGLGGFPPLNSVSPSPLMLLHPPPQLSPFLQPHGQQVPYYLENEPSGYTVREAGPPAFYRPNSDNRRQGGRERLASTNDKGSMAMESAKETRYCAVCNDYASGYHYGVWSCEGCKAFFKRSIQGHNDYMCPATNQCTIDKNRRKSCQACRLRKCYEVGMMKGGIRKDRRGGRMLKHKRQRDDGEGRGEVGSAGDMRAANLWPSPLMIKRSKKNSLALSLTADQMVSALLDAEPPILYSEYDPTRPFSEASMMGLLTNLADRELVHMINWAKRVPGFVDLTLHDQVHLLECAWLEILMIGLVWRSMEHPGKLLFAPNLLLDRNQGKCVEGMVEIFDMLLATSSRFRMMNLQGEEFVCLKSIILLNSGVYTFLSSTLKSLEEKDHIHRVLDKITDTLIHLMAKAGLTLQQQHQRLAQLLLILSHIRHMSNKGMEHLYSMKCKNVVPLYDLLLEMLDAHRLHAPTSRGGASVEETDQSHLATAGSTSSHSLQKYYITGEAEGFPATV
Assay [10] is described as follows: qHTS assay to identify small molecule antagonists of the estrogen receptor alpha (ER-alpha) signaling pathway - cell viability counter screen (AID 743074; calls by dose curve;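 also: HEK293 cells carrying ER-alpha-UAS-bla reporter stimulated with 17beta-estradiol; % is scaled to controls: 0 for no effect and ±100 for the full control effect; nearly all actives have a fitted effect of over 45% in size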).
Assay [11] deals with Estrogen receptor (Homo sapiens) (UniProt P03372). In words: qHTS assay to identify small molecule agonists of the estrogen receptor alpha (ER-alpha) signaling pathway (AID 743075; calls by dose curve;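 also: HEK293 GripTite cells with ER-alpha and UAS-driven beta-lactamase reporter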; also: potency is read from the fitted curve at half-maximal effect).
Assay [12] has the same target. In words: qHTS assay to identify small molecule agonists of the estrogen receptor alpha (ER-alpha) signaling pathway using the BG1 cell line (AID 743079). Also: nearly all actives have a fitted effect of over 20% in size. Also: potency is read from the fitted curve at half-maximal effect.
A short description of assay [13]: qHTS assay to identify small molecule antagonists of the estrogen receptor alpha (ER-alpha) signaling pathway using the BG1 cell line (AID 743080; calls by dose curve;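 also: BG1 cells stimulated with 17beta-estradiol alongside compound; series mostly up to about 70 µM; % is scaled to controls: 0 for no effect and ±100 for the full control effect; nearly all actives have a fitted effect of over 25% in size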). The gist of the method: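 BG1Luc4E2, endogenous ER-alpha, 4xERE-luc; 5 d charcoal-stripped FBS, phenol red free; 24 h plating; cpd + 17beta-estradiol 21.5 h, 37 C/5% CO2; CellTiter-Fluor viability 30 min, then ONE-Glo luciferase 30 min RT.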

Assay [14] can be described thus: qHTS assay to identify small molecule antagonists of the estrogen receptor alpha (ER-alpha) signaling pathway using the BG1 cell line - cell viability counter screen (AID 743081).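 Also: compound given together with 17beta-estradiol as the ER stimulus; nearly all actives have a fitted effect of over 45% in size.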 Also: potency is read from the fitted curve at half-maximal effect.
Assay [15] deals with Aromatase (Homo sapiens) (UniProt P11511). In words: qHTS assay to identify aromatase inhibitors (AID 743083). Also: series mostly up to about 70 µM; % is scaled to controls: 0 for no effect and ±100 for the full control effect; nearly all actives have a fitted effect of over 55% in size.
Aromatase (Homo sapiens), sequence (P11511 whole entry, looked up): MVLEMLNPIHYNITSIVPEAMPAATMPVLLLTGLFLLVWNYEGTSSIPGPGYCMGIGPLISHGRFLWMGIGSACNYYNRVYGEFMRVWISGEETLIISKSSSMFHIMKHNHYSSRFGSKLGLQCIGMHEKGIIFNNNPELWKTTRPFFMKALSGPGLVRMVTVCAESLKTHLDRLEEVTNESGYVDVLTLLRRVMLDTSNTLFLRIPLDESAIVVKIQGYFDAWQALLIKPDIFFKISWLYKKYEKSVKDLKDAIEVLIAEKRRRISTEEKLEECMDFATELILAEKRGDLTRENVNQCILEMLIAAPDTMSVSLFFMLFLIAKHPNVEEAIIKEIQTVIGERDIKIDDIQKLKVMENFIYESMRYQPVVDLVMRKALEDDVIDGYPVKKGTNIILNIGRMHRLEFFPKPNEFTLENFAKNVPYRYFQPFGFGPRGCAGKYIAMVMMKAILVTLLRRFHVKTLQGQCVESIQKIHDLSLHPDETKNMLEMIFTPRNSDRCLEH
Assay [16] is described as follows: qHTS assay for identifying genotoxic compounds that show differential cytotoxicity against isogenic chicken DT40 cell lines with known DNA damage response pathways - wild type cell line (AID 743012). Also: % is scaled to controls: 0 for no effect and ±100 for the full control effect; nearly all actives have a fitted effect of over 60% in size. The gist of the method: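 Wild type DT40, 300 cells/well, ~0.5 h settle at 37 C/5% CO2; compounds in DMSO added by pintool; 40 h at 37 C/5% CO2; CellTiter-Glo, 30 min RT; luminescence.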

Assay [17] addresses Androgen receptor (Homo sapiens) (UniProt P10275). In words: qHTS assay to identify small molecule agonists of the androgen receptor (AR) signaling pathway (AID 743036; active = well fitted activation curve with a large enough effect in the signal ratio in the repeat runs, with a control signal flat, not every such curve was filed as active; inconclusive = weak or mixed curves, or effect the other way; inactive = no such curve, though single readings can be large or run the other way; the % refers to the signal ratio; also: potency is read from the fitted curve at half-maximal effect). A digest of the protocol: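 AR-UAS-bla HEK293 cells, plated 4 h before dosing, were treated with compound for 16 h at 37C. beta-Lactamase reporter read after 2 h with LiveBLAzer B/G FRET substrate at room temperature.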

Assay [18] shares this target. In words: qHTS assay to identify small molecule agonists of the androgen receptor (AR) signaling pathway using the MDA cell line (AID 743040; also: % is scaled to controls: 0 for no effect and ±100 for the full control effect; nearly all actives have a fitted effect of over 20% in size). The gist of the method: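 Luminescence from ONE-Glo, read after 30 min at room temperature, reflects MMTV-driven luciferase in MDA-kb2 cells (AR- and GR-responsive). Treatment lasted 16 h at 37C, 0% CO2.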
Assay [19] has the same target. In words: qHTS assay to identify small molecule antagonists of the androgen receptor (AR) signaling pathway using the MDA cell line (AID 743042). A digest of the protocol: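 MDA-kb2 cells (human breast carcinoma, stably carrying an MMTV-luciferase reporter responsive to AR and GR) were plated at 3,000 cells/well and preincubated 5 hr at 37C, then given compound plus R1881 agonist for 16 h. ONE-Glo luminescence was read.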

The values that follow come from PubChem BioAssay (Tox21).

A number with no mark means an inactive call. The source made the active and inactive calls. Unless noted, calls follow the shape of the dose curve; as a rule, active = well fitted curve in the direction sought with a large enough effect in the repeat runs; inconclusive = weak or mixed curves; inactive = no such curve, though single readings can be large; an effect the other way counts as inactive or inconclusive.

Androgen receptor (Homo sapiens), sequence (P10275 whole entry, looked up): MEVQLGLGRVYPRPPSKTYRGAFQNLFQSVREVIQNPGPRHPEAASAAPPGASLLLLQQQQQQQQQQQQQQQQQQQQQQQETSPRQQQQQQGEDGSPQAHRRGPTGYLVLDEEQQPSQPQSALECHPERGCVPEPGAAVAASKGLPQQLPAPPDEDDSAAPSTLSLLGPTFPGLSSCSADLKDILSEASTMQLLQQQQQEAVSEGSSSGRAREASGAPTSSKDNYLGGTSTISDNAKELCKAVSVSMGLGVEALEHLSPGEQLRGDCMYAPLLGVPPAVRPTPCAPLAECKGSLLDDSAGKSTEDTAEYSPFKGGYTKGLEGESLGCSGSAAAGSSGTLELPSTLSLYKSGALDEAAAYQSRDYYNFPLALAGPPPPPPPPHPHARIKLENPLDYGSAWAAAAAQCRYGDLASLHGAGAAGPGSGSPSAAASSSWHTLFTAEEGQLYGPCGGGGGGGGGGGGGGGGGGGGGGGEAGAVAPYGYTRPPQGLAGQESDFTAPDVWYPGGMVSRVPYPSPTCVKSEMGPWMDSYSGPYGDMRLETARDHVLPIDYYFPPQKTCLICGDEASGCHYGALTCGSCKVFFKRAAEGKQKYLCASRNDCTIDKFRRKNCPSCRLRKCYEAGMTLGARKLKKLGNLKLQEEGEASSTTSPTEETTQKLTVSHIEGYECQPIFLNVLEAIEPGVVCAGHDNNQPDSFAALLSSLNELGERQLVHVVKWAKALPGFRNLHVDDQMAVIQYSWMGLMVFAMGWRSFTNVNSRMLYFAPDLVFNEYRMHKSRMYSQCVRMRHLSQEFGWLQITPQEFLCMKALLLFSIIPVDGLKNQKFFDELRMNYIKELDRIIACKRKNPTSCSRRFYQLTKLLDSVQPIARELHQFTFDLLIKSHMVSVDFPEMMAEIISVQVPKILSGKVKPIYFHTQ

In the case of `CC(C)(C)CC(C)(C)c1ccc(Nc2ccc(C(C)(C)CC(C)(C)C)cc2)cc1`, the viability change, negative = cytotoxic was -8.5% [at 7.04 µM] in assay [1] and -4.37% [at 8.47 µM] in assay [5]. Moreover, the values for the activity, negative = cytotoxicity in assay [2] and in assay [10] were 3.12% [at 8.53 µM] and -17.2% [at 6.72 µM], respectively. Besides, the activity change, negative = cytotoxicity is 9.12% [at 8.55 µM] in assay [3], 1.05% [at 7.04 µM] in assay [4] and 8.25% [at 8.47 µM] in [14]. Further, the activity change, negative = cytotoxic in assay [6] is 10.6% [at 8.44 µM]. In addition, the activity, negative = inhibition in assay [7] was 9.26% [at 8.44 µM]; in assay [9], -8.94% [at 6.71 µM]; in assay [15], -0.995% [at 8.47 µM]. Moreover, the activation in assay [8] is 1.29% [at 8.08 µM]; in assay [11], -3.98% [at 6.71 µM]; in assay [12], -8.83% [at 8.47 µM]. In assay [13], the activity change, negative = inhibition was 1.65% [at 8.47 µM].

For the molecule `CCC(COC(=O)CCS)(COC(=O)CCS)COC(=O)CCS`, the Potency result in assay [1], in assay [16], in assay [4], in assay [5], in [6] and in [7] was “inactive” throughout. The Potency result in [9], in [10], in [11], in [12], in [13] and in assay [14] was “inactive” each time. Further, the Potency result in [15] is “inactive”. For the same molecule, the result in [8] was inactive.

Take `CCC(=O)C(=O)CC`: the Potency entry in assay [1], in assay [5], in assay [10] and in assay [14] was “inactive” in each case. Also, in assay [2], the Potency is 28.5 µM (active). For the same molecule, the call in assay [8] was inactive.

On to `Cl[Si](Cl)(c1ccccc1)c1ccccc1`, for which the Potency result in assay [1], in assay [2], in assay [3], in assay [4], in assay [5] and in [9] was “inactive” in each case. Further, the Potency entry in assay [10], in assay [11], in [12], in assay [13], in [14] and in [15] was “inactive” throughout. Also, the outcome in [8] was inactive.

As to `CC1(C)CCC[C@]2(C)[C@H]3CC(=O)O[C@]3(C)CC[C@@H]12`, the Potency entry in assay [1], in assay [5], in assay [6], in assay [10], in [11] and in [12] was “inactive” in each case. The Potency entry in [13] and in assay [14] was “inactive” throughout. The Potency is 61.1 µM (active) in assay [2] and 54.5 µM (active) in [7]. Further, in assay [8], the molecule was called inactive.

With `S=C([S-])NCCNC(=S)[S-].S=C([S-])NCCNC(=S)[S-].[Mn+2].[Zn+2]`, the Potency entry in assay [1], in [4], in [5] and in assay [15] was “inactive” in each case. Further, the Potency in assay [2] is 33.5 µM (active); in assay [3], 29.8 µM (active). Further, the outcome in [8] was inactive.

In the case of `Cc1c(C)c([N+](=O)[O-])c(C(C)(C)C)c([N+](=O)[O-])c1C`, the Potency entry in assay [1], in assay [16], in assay [3], in assay [4], in assay [5] and in assay [9] was “inactive” throughout. Besides, the Potency entry in assay [11], in [12], in [13] and in assay [14] was “inactive” in each case.

On to `COc1ccc(-c2coc3cc(O)ccc3c2=O)cc1`, for which the Potency entry in [1], in assay [4], in assay [5], in assay [6], in assay [7] and in assay [10] was “inactive” throughout. Moreover, the Potency entry in assay [14] and in assay [15] was “inactive” in each case. The Potency was 30.6 µM (active) in assay [2], 7.76 µM [inconclusive] (active) in assay [11] and 1.54 µM (active) in assay [12]. In addition, the molecule was classed as inactive in assay [8].

On to `C[C@H]1NCc2cc(-c3ccc4c(=O)c(C(=O)O)cn(C5CC5)c4c3OC(F)F)ccc21`, for which the Potency entry in assay [1], in assay [2], in [3], in [4], in [5] and in assay [6] was “inactive” throughout. The Potency result in [9], in assay [11], in assay [12], in [13], in assay [14] and in [15] was “inactive” throughout. Moreover, in [8], the molecule was classed as inactive.

`c1ccc(SSc2ccccc2)cc1`: the Potency entry in assay [1], in assay [5], in assay [6], in [7], in [9] and in assay [10] was “inactive” throughout. Further, the Potency result in assay [11], in assay [12], in assay [13], in assay [14] and in assay [15] was “inactive” in each case. Moreover, the Potency in assay [2] is 27.5 µM (active). In addition, the molecule was called inactive in [8].

For the molecule `CCCC(=O)OCCc1ccccc1`, the Potency entry in [1], in [16], in assay [2], in [5], in [6] and in [10] was “inactive” in each case. Also, the Potency result in assay [14] and in [15] was “inactive” throughout.

Turning to `O=C(Nc1ccc2c(O)c(N=Nc3ccc(N=Nc4ccc(S(=O)(=O)O)cc4)cc3)c(S(=O)(=O)O)cc2c1)c1ccccc1`, the Potency entry in assay [1], in assay [16], in assay [4], in assay [9], in assay [10] and in assay [11] was “inactive” each time. For the same molecule, the Potency in assay [5] is 24.3 µM (active); in assay [6], 30.6 µM (active); in assay [14], 27.3 µM (active). In addition, in assay [8], the molecule was called inactive.

Consider `CCOC(=O)NNc1ccc(N(CC)CC(C)O)nn1` (stereo not given), for which the Potency entry in [1], in assay [5], in assay [6], in assay [9], in assay [10] and in assay [11] was “inactive” throughout. Moreover, the Potency entry in assay [12], in assay [13], in [14] and in assay [15] was “inactive” throughout. Moreover, the Potency in [2] was 23.7 µM (active).

As for `CCO[Si](OCC)(OCC)OCC`, the Potency result in [1], in [16], in assay [2], in assay [4], in assay [5] and in [6] was “inactive” throughout. Moreover, the Potency result in assay [9], in assay [10], in assay [11], in [12], in assay [13] and in [14] was “inactive” in each case. For the same molecule, the Potency result in [15] is “inactive”.

`CCCCCCCCCCCC(=O)OCC(C)OC(=O)CCCCC(=O)O` (stereo not given): the Potency result in assay [1], in assay [2], in [4], in assay [5], in assay [6] and in [7] was “inactive” each time. Also, the Potency entry in assay [9], in assay [10], in assay [12], in assay [13], in [14] and in assay [15] was “inactive” each time. Also, in [8], the call was inactive.

Consider `Nc1nc(-c2ccccc2)cs1`, for which the Potency entry in assay [1], in assay [16], in assay [3], in [4], in assay [5] and in [6] was “inactive” in each case. Also, the Potency entry in assay [10], in assay [14] and in assay [15] was “inactive” throughout.

Regarding `COC(=O)c1ccccc1OC`, the Potency result in assay [1], in assay [2], in assay [3], in [4], in assay [5] and in [6] was “inactive” in each case. Also, the Potency result in assay [7], in assay [9], in [10], in assay [11], in assay [12] and in assay [13] was “inactive” throughout. Also, the Potency entry in [14] and in assay [15] was “inactive” each time. Besides, in [8], the outcome was inactive.

`O=S(=O)(O)c1ccc(Nc2nc(Nc3ccc(/C=C/c4ccc(Nc5nc(Nc6ccc(S(=O)(=O)O)cc6)nc(N(CCO)CCO)n5)cc4S(=O)(=O)O)c(S(=O)(=O)O)c3)nc(N(CCO)CCO)n2)cc1`: the Potency result in assay [1], in [2], in assay [3], in [4], in assay [19] and in assay [7] was “inactive” each time. Further, the Potency result in assay [12], in [13] and in assay [15] was “inactive” throughout. Besides, in assay [17], the Potency is 33.1 µM (active). In addition, the call in assay [18] and in assay [8] was inactive.
